Measured values reported in the supplement of paper PMC10849652.
Targets with a hit are over-represented here; the source holds about 7,900 in all. About 0.6% of all pairs of compound and target were hits.

How the values were obtained:
Assay in all cases: log2 fold change, soluble protein after heating vs DMSO (PISA); higher = thermal stabilisation; K562 cells, 10 uM, 30 min; active = over 0.2 and 3.5 SD of the protein, either way, in both replicates (recomputed)
[1] = compound: NC(=O)Nc1cc(-c2cccc(F)c2)sc1C(=O)N[C@H]1CCCNC1
Method in brief: (§1)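 For each measurement, 10 μM compound was applied for 30 min to K562 cells at 2×10^6 cells/mL. Aliquots were heated for 3 min across 48°C-58°C, pooled, and extracted in PBS with 0.5% NP-40 at 4°C; the supernatant after 21,000xg for 90 min was soluble protein. This was quantified by TMTpro 16plex LC-MS/MS with channel sums equalised, and thermal stability was reported relative to control samples from duplicates, on a log2 fold-change scale.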

[2] = compound: NC(=O)c1cnc(N[C@@H]2CCCC[C@@H]2N)nc1Nc1cccc(-n2nccn2)c1
Method in brief: as §1

[3] = compound: NC1(c2ccc(-c3nc4ccn5c(=O)[nH]nc5c4cc3-c3ccccc3)cc2)CCC1
Method in brief: as §1

[4] = compound: NCC(=O)Nc1ccc(-n2nc(C(F)(F)F)cc2-c2ccc3c(ccc4ccccc43)c2)cc1
Method in brief: as §1

entinostat = compound: Nc1ccccc1NC(=O)c1ccc(CNC(=O)OCc2cccnc2)cc1 [entinostat]
Method in brief: as §1

vorinostat = compound: O=C(CCCCCCC(=O)Nc1ccccc1)NO [vorinostat]
Method in brief: as §1

citarinostat = compound: O=C(CCCCCCNC(=O)c1cnc(N(c2ccccc2)c2ccccc2Cl)nc1)NO [citarinostat]
Method in brief: as §1

silmitasertib = compound: O=C(O)c1ccc2c(c1)nc(Nc1cccc(Cl)c1)c1ccncc12 [silmitasertib]
Method in brief: as §1

[5] = compound: O=C1NC(=O)C(c2cnc3ccccn23)=C1c1cn2c3c(cc(F)cc13)CN(C(=O)N1CCCCC1)CC2
Method in brief: as §1

[6] = compound: c1cc(OCCN2CCCCC2)cc(-c2n[nH]c3ccc(-c4nnc[nH]4)cc23)c1
Method in brief: as §1

Measured: log2 fold change

GSR (UniProt P00390)
inactive: [1] 0.008 | [2] -0.046 | [3] 0 | [4] -0.03 | entinostat -0.011 | vorinostat 0.019 | citarinostat 0.028 | silmitasertib -0.027 | [5] -0.023 | [6] 0.018

HEXA (UniProt P06865)
UniProt P06865, sequence (P06865 whole entry, looked up): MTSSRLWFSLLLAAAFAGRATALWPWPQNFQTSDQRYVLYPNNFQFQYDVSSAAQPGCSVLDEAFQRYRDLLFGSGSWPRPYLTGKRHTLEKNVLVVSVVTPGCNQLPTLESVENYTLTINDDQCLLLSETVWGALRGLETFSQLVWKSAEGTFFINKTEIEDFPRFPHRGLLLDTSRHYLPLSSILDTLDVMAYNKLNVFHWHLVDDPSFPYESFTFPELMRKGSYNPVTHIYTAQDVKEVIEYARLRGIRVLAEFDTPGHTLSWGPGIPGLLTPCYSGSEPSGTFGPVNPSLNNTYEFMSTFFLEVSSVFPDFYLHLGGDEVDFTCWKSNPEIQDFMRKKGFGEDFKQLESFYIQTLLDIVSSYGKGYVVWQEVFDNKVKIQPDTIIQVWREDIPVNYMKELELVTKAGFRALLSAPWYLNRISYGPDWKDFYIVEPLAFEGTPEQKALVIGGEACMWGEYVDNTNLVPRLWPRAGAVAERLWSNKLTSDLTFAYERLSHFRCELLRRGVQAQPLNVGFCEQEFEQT
inactive: [1] -0.025 | [2] -0.06 | [3] -0.156 | [4] 0.006 | entinostat -0.028 | vorinostat -0.02 | citarinostat 0.056 | silmitasertib -0.013 | [5] -0.037 | [6] -0.022

GALK1 isoform 2 (UniProt P51570)
UniProt P51570, sequence (P51570 whole entry, looked up): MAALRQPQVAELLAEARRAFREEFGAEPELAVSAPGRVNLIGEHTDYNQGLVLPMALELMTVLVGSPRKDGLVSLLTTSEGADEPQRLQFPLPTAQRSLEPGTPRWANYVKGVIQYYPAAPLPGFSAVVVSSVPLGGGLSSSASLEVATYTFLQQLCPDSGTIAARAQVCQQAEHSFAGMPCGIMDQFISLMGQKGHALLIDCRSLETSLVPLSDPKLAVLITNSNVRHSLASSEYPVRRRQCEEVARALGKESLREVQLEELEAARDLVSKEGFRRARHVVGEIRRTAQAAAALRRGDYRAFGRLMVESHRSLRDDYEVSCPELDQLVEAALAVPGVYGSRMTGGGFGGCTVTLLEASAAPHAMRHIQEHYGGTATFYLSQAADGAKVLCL
inactive: [2] 0.066 | [3] -0.087 | [4] 0.141 | entinostat 0.171 | vorinostat 0.094 | citarinostat 0.111 | silmitasertib -0.063 | [5] 0.049 | [6] 0.11
active: [1] 0.357

HP1BP3 (UniProt Q5SSJ5)
inactive: [1] 0.026 | [2] -0.057 | [3] 0.043 | [4] -0.034 | entinostat 0.025 | vorinostat 0.132 | citarinostat 0.113 | silmitasertib -0.048 | [5] 0.067 | [6] -0.023

GNAS (UniProt Q5JWF2)
UniProt Q5JWF2, sequence (Q5JWF2 whole entry, looked up): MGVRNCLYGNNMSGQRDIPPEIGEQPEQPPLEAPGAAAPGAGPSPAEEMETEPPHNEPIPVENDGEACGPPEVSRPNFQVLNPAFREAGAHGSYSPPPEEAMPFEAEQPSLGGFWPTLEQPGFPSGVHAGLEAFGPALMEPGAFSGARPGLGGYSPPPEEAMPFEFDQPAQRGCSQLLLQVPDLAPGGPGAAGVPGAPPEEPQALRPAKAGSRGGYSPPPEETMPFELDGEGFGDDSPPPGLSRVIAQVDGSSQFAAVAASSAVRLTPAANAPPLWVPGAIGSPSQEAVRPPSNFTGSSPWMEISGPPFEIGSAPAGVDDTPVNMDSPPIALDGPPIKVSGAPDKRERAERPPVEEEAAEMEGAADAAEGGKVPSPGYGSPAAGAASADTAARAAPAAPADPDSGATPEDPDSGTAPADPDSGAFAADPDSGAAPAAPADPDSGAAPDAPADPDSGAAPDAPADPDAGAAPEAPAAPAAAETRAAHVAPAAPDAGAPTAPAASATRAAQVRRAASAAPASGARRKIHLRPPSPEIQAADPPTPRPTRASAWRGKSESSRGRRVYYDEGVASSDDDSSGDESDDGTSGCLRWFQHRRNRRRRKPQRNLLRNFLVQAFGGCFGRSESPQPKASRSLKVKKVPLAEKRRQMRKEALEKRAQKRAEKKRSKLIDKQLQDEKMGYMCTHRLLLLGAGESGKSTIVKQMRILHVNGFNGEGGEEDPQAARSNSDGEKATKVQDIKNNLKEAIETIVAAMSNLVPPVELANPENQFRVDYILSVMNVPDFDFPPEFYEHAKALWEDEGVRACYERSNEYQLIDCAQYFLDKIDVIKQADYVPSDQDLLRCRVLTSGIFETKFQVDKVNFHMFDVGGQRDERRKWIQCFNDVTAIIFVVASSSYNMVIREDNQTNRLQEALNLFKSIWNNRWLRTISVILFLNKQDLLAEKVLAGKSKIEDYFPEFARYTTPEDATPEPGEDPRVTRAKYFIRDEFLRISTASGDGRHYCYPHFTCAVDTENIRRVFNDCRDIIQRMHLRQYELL
inactive: [1] -0.133 | [2] -0.009 | [3] 0.002 | [4] -0.004 | entinostat -0.058 | vorinostat -0.022 | citarinostat -0.043 | silmitasertib -0.018 | [5] -0.007 | [6] -0.045

FANCI (UniProt Q9NVI1)
active: [3] -0.281
inactive: [1] 0.139 | [2] -0.069 | [4] -0.08 | entinostat 0.083 | vorinostat 0.112 | citarinostat 0.099 | silmitasertib -0.089 | [5] 0.033 | [6] -0.045

FOXK1 (UniProt P85037)
inactive: [1] 0.497 | [2] 0.201 | [3] 0.38 | [4] 0.096 | entinostat 0 | vorinostat -0.15 | citarinostat 0.023 | silmitasertib 0.512 | [6] -0.031
active: [5] -1.33

GNG5 (UniProt P63218)
inactive: [1] -0.029 | [2] 0.071 | [3] 0.056 | [4] 0.086 | entinostat 0.082 | vorinostat -0.127 | citarinostat -0.021 | silmitasertib 0.017 | [5] -0.156 | [6] -0.057

FANCD2 isoform 1 (UniProt Q9BXW9)
inactive: [1] 0.087 | [2] -0.189 | [3] -0.304 | [4] -0.034 | entinostat 0.022 | vorinostat 0.187 | citarinostat 0.11 | silmitasertib -0.109 | [5] -0.034 | [6] -0.039

FKBP7 (UniProt Q9Y680)
inactive: [1] -0.034 | [2] -0.017 | [3] 0.005 | [4] -0.037 | entinostat -0.029 | vorinostat -0.017 | citarinostat -0.02 | silmitasertib 0.079 | [5] 0.008 | [6] -0.097

HNRNPH1 (UniProt P31943)
inactive: [1] 0.052 | [2] -0.023 | [3] -0.075 | [4] -0.059 | entinostat 0.118 | vorinostat 0.168 | citarinostat 0.09 | silmitasertib 0.024 | [5] -0.105 | [6] -0.074

HIP1 (UniProt O00291)
inactive: [1] -0.038 | [2] 0.035 | [3] 0.032 | [4] 0.038 | entinostat -0.061 | vorinostat -0.013 | citarinostat 0.072 | silmitasertib -0.123 | [5] -0.146 | [6] 0.06

FDXR isoform 7 (UniProt P22570)
UniProt P22570, sequence (P22570 whole entry, looked up): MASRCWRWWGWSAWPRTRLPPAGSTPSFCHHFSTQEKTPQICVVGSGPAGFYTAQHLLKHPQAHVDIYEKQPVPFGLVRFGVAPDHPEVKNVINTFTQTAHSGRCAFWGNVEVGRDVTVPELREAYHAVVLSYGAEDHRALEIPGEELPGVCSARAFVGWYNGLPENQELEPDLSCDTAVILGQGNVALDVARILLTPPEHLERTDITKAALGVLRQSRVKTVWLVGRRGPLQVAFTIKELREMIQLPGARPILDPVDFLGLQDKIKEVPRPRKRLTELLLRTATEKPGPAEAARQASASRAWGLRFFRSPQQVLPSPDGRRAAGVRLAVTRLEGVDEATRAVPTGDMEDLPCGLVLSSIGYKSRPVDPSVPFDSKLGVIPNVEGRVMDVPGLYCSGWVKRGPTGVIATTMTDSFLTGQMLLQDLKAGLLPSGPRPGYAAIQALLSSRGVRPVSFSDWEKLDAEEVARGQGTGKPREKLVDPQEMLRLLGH
inactive: [1] -0.03 | [2] -0.044 | [3] -0.083 | [4] -0.082 | entinostat -0.006 | vorinostat 0.084 | citarinostat 0.031 | silmitasertib -0.034 | [5] -0.197 | [6] -0.11

GIGYF2 (UniProt Q6Y7W6)
inactive: [1] -0.102 | [2] -0.062 | [3] -0.046 | [4] -0.079 | entinostat 0.024 | vorinostat 0.103 | citarinostat 0.06 | silmitasertib -0.004 | [5] -0.016 | [6] -0.065

FUCA2 (UniProt Q9BTY2)
active: [3] -0.499 | [6] -0.551
inactive: [1] 0.004 | [2] -0.037 | [4] 0.013 | entinostat -0.03 | vorinostat -0.033 | citarinostat 0.042 | silmitasertib 0.032 | [5] 0.032

FHOD1 (UniProt Q9Y613)
inactive: [1] -0.075 | [2] -0.042 | [3] 0.179 | [4] 0.051 | entinostat -0.103 | vorinostat 0.034 | citarinostat -0.073 | silmitasertib 0.177 | [5] 0.23 | [6] -0.085

HADHA (UniProt P40939)
inactive: [1] -0.035 | [2] 0.033 | [3] 0.131 | [4] 0.125 | entinostat 0.045 | vorinostat -0.059 | citarinostat 0.018 | silmitasertib -0.1 | [6] -0.007
active: [5] 1.01

FARS2 (UniProt O95363)
UniProt O95363, sequence (O95363 whole entry, looked up): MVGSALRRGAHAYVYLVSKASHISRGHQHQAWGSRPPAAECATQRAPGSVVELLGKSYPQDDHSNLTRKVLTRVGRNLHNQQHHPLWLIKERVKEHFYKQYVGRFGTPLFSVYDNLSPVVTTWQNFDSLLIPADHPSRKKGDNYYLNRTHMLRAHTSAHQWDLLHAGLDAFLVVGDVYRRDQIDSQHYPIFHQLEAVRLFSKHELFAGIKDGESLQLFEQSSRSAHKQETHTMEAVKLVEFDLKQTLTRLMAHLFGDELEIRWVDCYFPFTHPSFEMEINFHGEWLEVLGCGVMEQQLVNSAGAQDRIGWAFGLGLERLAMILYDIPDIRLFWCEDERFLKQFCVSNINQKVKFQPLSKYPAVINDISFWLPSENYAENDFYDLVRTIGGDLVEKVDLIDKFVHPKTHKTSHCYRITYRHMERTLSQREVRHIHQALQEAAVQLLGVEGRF
inactive: [1] -0.006 | [2] 0.003 | [3] -0.222 | [4] 0.012 | entinostat 0.028 | vorinostat 0.073 | citarinostat 0.022 | silmitasertib -0.027 | [5] -0.11 | [6] 0.005

GMEB1 (UniProt Q9Y692)
UniProt Q9Y692, sequence (Q9Y692 whole entry, looked up): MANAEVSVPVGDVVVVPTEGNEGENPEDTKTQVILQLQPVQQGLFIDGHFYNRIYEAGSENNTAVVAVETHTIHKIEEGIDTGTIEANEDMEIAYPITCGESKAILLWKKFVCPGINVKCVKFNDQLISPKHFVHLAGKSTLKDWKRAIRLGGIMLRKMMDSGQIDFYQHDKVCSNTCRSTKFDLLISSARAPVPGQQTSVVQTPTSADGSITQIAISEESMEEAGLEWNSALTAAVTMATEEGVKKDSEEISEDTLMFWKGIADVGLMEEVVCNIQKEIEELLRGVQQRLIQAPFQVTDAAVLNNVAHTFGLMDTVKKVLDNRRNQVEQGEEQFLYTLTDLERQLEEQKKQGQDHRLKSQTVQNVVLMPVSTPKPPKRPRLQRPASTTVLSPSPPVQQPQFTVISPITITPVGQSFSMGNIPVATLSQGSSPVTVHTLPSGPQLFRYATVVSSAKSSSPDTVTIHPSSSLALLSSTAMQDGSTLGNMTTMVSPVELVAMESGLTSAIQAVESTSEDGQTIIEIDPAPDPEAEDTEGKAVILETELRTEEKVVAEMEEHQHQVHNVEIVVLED
inactive: [1] 0.066 | [2] -0.072 | [3] -0.047 | [4] 0.027 | entinostat 0.073 | vorinostat 0.001 | citarinostat 0.057 | silmitasertib 0.112 | [5] -0.053 | [6] -0.004

GLCCI1 (UniProt Q86VQ1)
inactive: [1] -0.12 | [2] 0.03 | [3] -0.024 | [4] 0.102 | entinostat 0.056 | vorinostat 0.158 | citarinostat 0.002 | silmitasertib -0.042 | [5] 0.01 | [6] -0.088

IFRD2 isoform 2 (UniProt Q12894)
UniProt Q12894, sequence (Q12894 whole entry, looked up): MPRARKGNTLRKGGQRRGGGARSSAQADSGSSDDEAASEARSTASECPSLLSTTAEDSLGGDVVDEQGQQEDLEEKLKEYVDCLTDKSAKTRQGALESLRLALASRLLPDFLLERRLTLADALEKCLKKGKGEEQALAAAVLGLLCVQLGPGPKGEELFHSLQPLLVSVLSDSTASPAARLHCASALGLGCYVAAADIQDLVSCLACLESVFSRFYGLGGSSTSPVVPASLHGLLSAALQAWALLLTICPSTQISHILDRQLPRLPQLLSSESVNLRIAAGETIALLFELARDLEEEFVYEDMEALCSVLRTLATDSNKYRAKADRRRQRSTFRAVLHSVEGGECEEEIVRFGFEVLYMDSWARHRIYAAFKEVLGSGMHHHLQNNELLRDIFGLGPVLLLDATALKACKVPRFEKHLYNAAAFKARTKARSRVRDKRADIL
inactive: [1] -0.044 | [2] -0.279 | [3] 0.003 | [4] 0.11 | entinostat -0.2 | vorinostat -0.244 | citarinostat -0.028 | silmitasertib 0.276 | [5] -0.008 | [6] 0.046

FDPS (UniProt P14324)
inactive: [1] 0.009 | [2] -0.136 | [3] -0.48 | [4] -0.14 | entinostat 0.001 | vorinostat 0.215 | citarinostat 0.142 | silmitasertib -0.108 | [5] -0.026 | [6] -0.069

GABPA (UniProt Q06546)
inactive: [1] -0.05 | [2] -0.057 | [3] -0.203 | [4] -0.042 | entinostat 0.108 | vorinostat 0.138 | citarinostat 0.139 | silmitasertib -0.007 | [5] -0.13 | [6] 0.008

GTF2E1 (UniProt P29083)
inactive: [1] -0.038 | [2] -0.118 | [3] -0.122 | [4] -0.198 | entinostat 0.054 | vorinostat 0.095 | citarinostat 0.073 | silmitasertib 0.06 | [5] -0.134 | [6] -0.124

GID4 (UniProt Q8IVV7)
UniProt Q8IVV7, sequence (Q8IVV7 whole entry, looked up): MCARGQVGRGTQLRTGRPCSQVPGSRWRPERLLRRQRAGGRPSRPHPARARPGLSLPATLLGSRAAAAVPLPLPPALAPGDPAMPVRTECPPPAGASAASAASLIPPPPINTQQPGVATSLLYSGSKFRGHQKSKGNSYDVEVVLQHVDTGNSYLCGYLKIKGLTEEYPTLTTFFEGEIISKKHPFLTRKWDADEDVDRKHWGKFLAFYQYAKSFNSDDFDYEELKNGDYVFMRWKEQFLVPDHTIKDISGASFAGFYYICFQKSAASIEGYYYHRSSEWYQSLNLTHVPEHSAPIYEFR
active: entinostat 0.289
inactive: [1] -0.165 | [2] -0.03 | [3] -0.032 | [4] -0.146 | vorinostat -0.074 | citarinostat 0.006 | silmitasertib 0.118 | [5] -0.017 | [6] -0.052

GSTP1 (UniProt P09211)
UniProt P09211, sequence (P09211 whole entry, looked up): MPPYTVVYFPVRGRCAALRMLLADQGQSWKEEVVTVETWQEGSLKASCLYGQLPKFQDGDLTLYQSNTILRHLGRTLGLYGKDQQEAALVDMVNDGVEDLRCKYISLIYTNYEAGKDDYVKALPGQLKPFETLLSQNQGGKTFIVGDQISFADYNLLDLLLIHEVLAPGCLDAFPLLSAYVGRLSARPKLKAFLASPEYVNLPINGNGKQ
inactive: [1] -0.044 | [2] -0.01 | [3] -0.056 | [4] 0.001 | entinostat -0.006 | vorinostat -0.012 | citarinostat 0.034 | silmitasertib -0.038 | [5] -0.005 | [6] -0.013

GLYR1 (UniProt Q49A26)
UniProt Q49A26, sequence (Q49A26 whole entry, looked up): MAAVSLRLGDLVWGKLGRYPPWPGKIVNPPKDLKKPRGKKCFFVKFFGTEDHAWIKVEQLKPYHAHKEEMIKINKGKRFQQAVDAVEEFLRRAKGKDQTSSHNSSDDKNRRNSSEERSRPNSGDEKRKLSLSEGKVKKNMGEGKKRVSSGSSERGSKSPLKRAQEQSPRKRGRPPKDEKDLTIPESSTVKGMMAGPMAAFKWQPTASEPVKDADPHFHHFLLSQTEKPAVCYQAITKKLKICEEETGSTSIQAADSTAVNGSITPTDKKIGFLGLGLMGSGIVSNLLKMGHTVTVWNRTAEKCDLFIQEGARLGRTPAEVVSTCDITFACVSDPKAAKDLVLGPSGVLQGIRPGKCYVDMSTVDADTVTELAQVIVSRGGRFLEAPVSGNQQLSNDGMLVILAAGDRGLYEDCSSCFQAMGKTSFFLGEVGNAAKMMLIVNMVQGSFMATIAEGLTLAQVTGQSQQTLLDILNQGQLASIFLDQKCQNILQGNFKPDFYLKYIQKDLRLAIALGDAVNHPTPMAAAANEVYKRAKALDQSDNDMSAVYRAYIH
inactive: [1] -0.023 | [2] 0.034 | [3] -0.032 | [4] 0.112 | entinostat -0.049 | vorinostat 0.027 | citarinostat 0.011 | silmitasertib -0.015 | [5] -0.009 | [6] -0.135

HSD17B12 (UniProt Q53GQ0)
inactive: [1] -0.031 | [2] 0.005 | [3] -0.049 | [4] 0.066 | entinostat -0.02 | vorinostat -0.014 | citarinostat 0.14 | silmitasertib 0.037 | [5] -0.146 | [6] -0.082

GLS (UniProt O94925)
inactive: [1] -0.019 | [2] 0.152 | [3] -0.157 | [4] -0.093 | entinostat 0.039 | vorinostat 0.022 | citarinostat 0.068 | silmitasertib 0.008 | [5] -0.193 | [6] -0.032

GNS (UniProt P15586)
inactive: [1] 0.002 | [2] 0 | [3] -0.109 | [4] 0.01 | entinostat -0.006 | vorinostat -0.036 | citarinostat 0.019 | silmitasertib -0.026 | [5] -0.049 | [6] 0.003
